Consider eight molecules from PubChem BioAssay (NCI).

Test systems include SK-MEL-2 melanoma; EKVX NSCLC; SN12C renal; UO-31 renal; TK-10 renal; ACHN renal; CAKI-1 renal; A498 renal; CCRF-CEM leukemia; MOLT-4 leukemia; SR leukemia; RPMI-8226 leukemia; OVCAR-8 ovarian; OVCAR-5 ovarian; OVCAR-4 ovarian; SK-OV-3 ovarian; IGROV1 ovarian; OVCAR-3 ovarian; HS 578T breast; NCI/ADR-RES ovarian.
Common to all, as to experiment: NCI-60 one-dose screen, 48 h (100 = growth as untreated, 0 = no growth, -100 = all killed)
Common to all, as to conditions: 10 µM unless noted

This is part of a sample that, as a whole, favours compounds with a hit. Of some 83,000 tested, about 20% had one in any assay.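 Interpretation: 100, growth as untreated; towards 0, rising growth inhibition; 0, no net growth; 0 to -100, cell death. Compounds scoring below 10 were considered active.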 Values without a mark were called inactive. Calls of active or inactive are those of the source.

On to `O=C(Nc1ccc(I)cc1)c1cccc([N+](=O)[O-])c1O`, for which the growth in the experiment with SK-MEL-2 melanoma is -11.9% (active); in the experiment with EKVX NSCLC, 8.49% (active); in the experiment with SN12C renal, 20.3%; in the experiment with UO-31 renal, -0.371% (active); in the experiment with TK-10 renal, 7.73% (active); with ACHN renal, 21.8%. In addition, the growth in the experiment with CAKI-1 renal was 13.4%; in the experiment on A498 renal, -6.2% (active); with CCRF-CEM leukemia, 25.9%; in the experiment with MOLT-4 leukemia, 8.55% (active); with SR leukemia, 31.6%; in the experiment with RPMI-8226 leukemia, 6.95% (active). The growth is 17.1% in the experiment with OVCAR-8 ovarian; 43.4% with OVCAR-5 ovarian; 19.1% with OVCAR-4 ovarian; -2.55% (active) in the experiment with SK-OV-3 ovarian; 30.4% with IGROV1 ovarian; 7.89% (active) in the experiment on OVCAR-3 ovarian. Moreover, the growth is 42.6% in the experiment on HS 578T breast and 9.57% (active) in the experiment with NCI/ADR-RES ovarian.
`Cc1ccc2nc(-c3c(N)n[nH]c3CCCO)[nH]c(=O)c2c1`: the growth in the experiment with SK-MEL-2 melanoma was 108%; with EKVX NSCLC it was 103%; with SN12C renal it was 104%; in the experiment with UO-31 renal it was 63.9%; in the experiment on TK-10 renal, 109%; in the experiment on ACHN renal, 115%. The growth with CAKI-1 renal was 112%; in the experiment on A498 renal, 100%; in the experiment with CCRF-CEM leukemia it was 91.8%; in the experiment on MOLT-4 leukemia, 95.7%; in the experiment on SR leukemia it was 77.2%; with RPMI-8226 leukemia, 91.6%. The growth is 105% in the experiment with OVCAR-8 ovarian; 110% in the experiment with OVCAR-5 ovarian; 106% in the experiment with OVCAR-4 ovarian; 108% with SK-OV-3 ovarian; 7.26% (active) with IGROV1 ovarian; 115% in the experiment with OVCAR-3 ovarian. Further, the results for the growth with HS 578T breast and in the experiment with NCI/ADR-RES ovarian were 103% and 102%, respectively.
Turning to `O=S(=O)(NCCCNc1cc(-c2cn(-c3ccccc3)nc2-c2cccc(O)c2)ccn1)c1ccc(C(F)(F)F)cc1`, the growth with SK-MEL-2 melanoma was 72.7%; with EKVX NSCLC, 40.8%; with SN12C renal, 50.1%; in the experiment on UO-31 renal, 24.9%; with TK-10 renal, 77.7%; in the experiment with ACHN renal, 31.5%. In addition, the growth is 34.7% with CAKI-1 renal; 57.2% with A498 renal; 30.2% with CCRF-CEM leukemia; 16% in the experiment on MOLT-4 leukemia; 8.04% (active) in the experiment on SR leukemia; 15.4% in the experiment with RPMI-8226 leukemia. In addition, the growth with OVCAR-8 ovarian is 53%; with OVCAR-5 ovarian, 57.8%; with OVCAR-4 ovarian it was 45.1%; in the experiment on SK-OV-3 ovarian, 54.8%; in the experiment on IGROV1 ovarian, 58.9%; in the experiment with OVCAR-3 ovarian, 49.6%. The growth in the experiment on HS 578T breast is 22.6%; in the experiment on NCI/ADR-RES ovarian, 35%.
Turning to `CCCCCCCN(CCCCCCC)C(=N)c1ccc(OC)c2ccccc12`, the growth with SK-MEL-2 melanoma was -82.5% (active); in the experiment with EKVX NSCLC it was -21.7% (active); in the experiment with SN12C renal, -75.4% (active); in the experiment with UO-31 renal, -86.6% (active); with TK-10 renal it was -89.4% (active); with ACHN renal it was -91.9% (active). Also, the growth in the experiment on CAKI-1 renal was -12.2% (active); with A498 renal it was -52.9% (active); in the experiment on CCRF-CEM leukemia, -43.5% (active); in the experiment with MOLT-4 leukemia, -50.4% (active); in the experiment on SR leukemia, -48.6% (active); with RPMI-8226 leukemia it was -48.8% (active). Besides, the growth with OVCAR-8 ovarian is -66.3% (active); in the experiment with OVCAR-5 ovarian it was -82.4% (active); in the experiment with OVCAR-4 ovarian it was -98% (active); in the experiment on SK-OV-3 ovarian, -68.2% (active); with IGROV1 ovarian, -73.5% (active); in the experiment with OVCAR-3 ovarian, -94.6% (active). The growth with HS 578T breast was -60.6% (active); with NCI/ADR-RES ovarian it was -75.7% (active).
As to `O=C(Nc1ccc(F)cc1)c1cc([N+](=O)[O-])ccc1O`, the growth with SK-MEL-2 melanoma is 37%; in the experiment on EKVX NSCLC, 77%; in the experiment on SN12C renal, 82.4%; in the experiment with UO-31 renal, 58.9%; in the experiment on TK-10 renal, 81.6%; in the experiment with ACHN renal, 73.2%. Further, the growth in the experiment on CAKI-1 renal was 67.1%; in the experiment with A498 renal, 25.5%; in the experiment on CCRF-CEM leukemia, 59.5%; with MOLT-4 leukemia it was 63.3%; with SR leukemia, 83.7%; in the experiment with RPMI-8226 leukemia, 32.4%. The growth is 76.2% with OVCAR-8 ovarian; 86.1% in the experiment with OVCAR-5 ovarian; 70.5% in the experiment on OVCAR-4 ovarian; 84% in the experiment with SK-OV-3 ovarian; 66.3% with IGROV1 ovarian; 56.1% in the experiment on OVCAR-3 ovarian. The growth in the experiment on HS 578T breast is 64%; in the experiment on NCI/ADR-RES ovarian, 72.9%.
As for `O=C1Nc2cc(Cl)ccc2/C1=C/c1ccc(N2CCOCC2)s1`, the growth is 91.4% in the experiment with SK-MEL-2 melanoma; 105% with EKVX NSCLC; 104% in the experiment on SN12C renal; 85.9% with UO-31 renal; -3.94% (active) in the experiment with TK-10 renal; 114% in the experiment on ACHN renal. For the same molecule, the growth with CAKI-1 renal is 100%; in the experiment on A498 renal it was 87.1%; in the experiment with CCRF-CEM leukemia, 99.8%; with MOLT-4 leukemia, 92.8%; with SR leukemia, 97%; in the experiment with RPMI-8226 leukemia, 85.7%. Besides, the growth with OVCAR-8 ovarian was 98.2%; with OVCAR-5 ovarian it was 94.4%; in the experiment with OVCAR-4 ovarian, 99.1%; with SK-OV-3 ovarian, 113%; in the experiment on IGROV1 ovarian, 45.3%; with OVCAR-3 ovarian it was 115%. Besides, the growth with HS 578T breast is 129%; in the experiment on NCI/ADR-RES ovarian, 99.8%.
Take `O=C(Nc1ccc(I)cc1)c1cc([N+](=O)[O-])ccc1O`: the growth is -0.392% (active) in the experiment with SK-MEL-2 melanoma; 39.7% in the experiment with EKVX NSCLC; 34.3% with SN12C renal; 22.5% in the experiment with UO-31 renal; 40% in the experiment with TK-10 renal; 48.8% in the experiment with ACHN renal. The growth in the experiment on CAKI-1 renal is 30.9%; in the experiment with A498 renal it was -27.9% (active); in the experiment with CCRF-CEM leukemia, 28.4%; with MOLT-4 leukemia, 18.8%; with SR leukemia, 36.6%; in the experiment with RPMI-8226 leukemia, 10.1%. The growth in the experiment on OVCAR-8 ovarian is 39.9%; in the experiment with OVCAR-5 ovarian it was 54.8%; in the experiment on OVCAR-4 ovarian, 30.3%; in the experiment on SK-OV-3 ovarian it was 38.6%; in the experiment with IGROV1 ovarian it was 39.6%; with OVCAR-3 ovarian, 18.3%. Also, the growth with HS 578T breast is 16.1%; in the experiment on NCI/ADR-RES ovarian, 29.1%.
As for `O=C1OC(c2ccccc2)=N/C1=C\c1ccc([N+](=O)[O-])cc1`, the growth in the experiment on SK-MEL-2 melanoma was 105%; in the experiment on EKVX NSCLC, 99.9%; with SN12C renal, 100%; in the experiment with UO-31 renal it was 91.7%; in the experiment with TK-10 renal it was 97.4%; with ACHN renal, 102%. For the same molecule, the growth in the experiment with CAKI-1 renal is 91.5%; in the experiment with A498 renal, 87.4%; in the experiment with CCRF-CEM leukemia, 114%; with MOLT-4 leukemia, 102%; in the experiment with SR leukemia, 97.3%; in the experiment with RPMI-8226 leukemia, 102%. The growth is 111% in the experiment with OVCAR-8 ovarian; 92.8% in the experiment on OVCAR-5 ovarian; 114% in the experiment on OVCAR-4 ovarian; 109% in the experiment on SK-OV-3 ovarian; 100% in the experiment on IGROV1 ovarian; 106% with OVCAR-3 ovarian. The values for the growth in the experiment with HS 578T breast and in the experiment with NCI/ADR-RES ovarian were 82.6% and 104%, respectively.
